Results as given in PubChem BioAssay (NCATS).
Inconclusive results are not listed. The source made the active and inactive calls. Unless noted, calls follow the shape of the dose curve; as a rule, active = well fitted curve in the direction sought with a large enough effect; inconclusive = small, poorly fitted or top-dose-only effect, or another doubt; inactive = no such curve, though single readings can be large; an effect the other way counts as inactive or inconclusive.

Experiments:
[1] = target: ATP-dependent 6-phosphofructokinase (Trypanosoma brucei brucei) (UniProt O15648); assay: qHTS Assay to Find Inhibitors of T. brucei phosphofructokinase: hit validation (AID 492961);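 also: luminescence reports ADP formed as PFK phosphorylates fructose-6-phosphate with ATP; % is scaled to controls: 0 for no effect and ±100 for the full control effect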
ATP-dependent 6-phosphofructokinase (Trypanosoma brucei brucei), sequence (O15648 whole entry, looked up): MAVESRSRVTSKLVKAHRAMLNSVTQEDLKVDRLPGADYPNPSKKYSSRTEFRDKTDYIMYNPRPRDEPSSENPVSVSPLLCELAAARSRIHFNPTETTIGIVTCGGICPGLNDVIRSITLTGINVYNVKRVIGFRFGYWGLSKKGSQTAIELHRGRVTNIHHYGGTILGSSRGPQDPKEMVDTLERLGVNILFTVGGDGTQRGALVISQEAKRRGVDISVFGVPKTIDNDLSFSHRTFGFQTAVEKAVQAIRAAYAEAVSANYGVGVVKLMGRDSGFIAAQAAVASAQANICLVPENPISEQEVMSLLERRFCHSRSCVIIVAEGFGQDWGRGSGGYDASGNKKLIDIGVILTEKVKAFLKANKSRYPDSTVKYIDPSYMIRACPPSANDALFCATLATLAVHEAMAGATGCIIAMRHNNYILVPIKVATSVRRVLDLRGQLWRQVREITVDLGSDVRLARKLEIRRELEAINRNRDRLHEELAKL
Outline: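 Inhibition of parasite PFK is measured as reduced ADP formation, quantified via luciferase after ATP depletion. Assay used 0.1 mM ATP, 0.5 mM F6P, 1.25 nM enzyme, 45 min incubation.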

[2] = target: Luciferin 4-monooxygenase (Photinus pyralis) (UniProt P08659); assay: Biochemical firefly luciferase enzyme assay for NPC (AID 624030);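 also: purified P. pyralis luciferase at 10 nM with luciferin and ATP substrate; 0% = DMSO and -100% = full luciferase inhibition by PTC124 control; nearly all actives have a fitted effect of over 70% in size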
Luciferin 4-monooxygenase (Photinus pyralis), sequence (P08659 whole entry, looked up): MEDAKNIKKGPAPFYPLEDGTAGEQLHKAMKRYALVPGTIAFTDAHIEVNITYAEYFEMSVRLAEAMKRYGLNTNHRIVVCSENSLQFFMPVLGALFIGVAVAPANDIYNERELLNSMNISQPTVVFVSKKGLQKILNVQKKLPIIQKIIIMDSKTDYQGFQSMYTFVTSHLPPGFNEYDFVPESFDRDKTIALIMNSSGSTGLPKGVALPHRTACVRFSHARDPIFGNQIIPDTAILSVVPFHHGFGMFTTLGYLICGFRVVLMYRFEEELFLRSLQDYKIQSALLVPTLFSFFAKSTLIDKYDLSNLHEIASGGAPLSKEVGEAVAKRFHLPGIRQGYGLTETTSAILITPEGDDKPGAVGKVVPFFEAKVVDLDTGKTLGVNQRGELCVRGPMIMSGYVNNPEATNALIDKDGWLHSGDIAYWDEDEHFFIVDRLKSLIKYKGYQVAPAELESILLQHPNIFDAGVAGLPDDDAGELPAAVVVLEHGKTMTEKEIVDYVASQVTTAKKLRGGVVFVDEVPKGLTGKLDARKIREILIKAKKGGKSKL
Outline: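 Purified P. pyralis luciferase at 10 nM in 50 mM Tris Acetate (final), luminescence read within 5 minutes of enzyme addition to compounds. Activity normalised to PTC124 versus DMSO; concentration-response curves classed by r2, magnitude and activity.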

[3] = S16 Schwann cell PMP22 intronic element firefly luciferase assay (AID 624032);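 also: plate controls were DMSO for no effect and PTC124 positive control mean for full effect; nearly all actives have a fitted effect of over 30% in size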
Outline: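 Rat S16 Schwann cells stably carrying firefly luciferase driven by a PMP22 intronic element, in 10% FBS, treated 24 h at 37 C. ONE-Glo luminescence normalized to PTC124 control and DMSO (0%); curves classed by r2, magnitude and activity.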

[4] = S16 Schwann cell PMP22 intronic element beta-lactamase assay (AID 624044; calls by dose curve;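 also: 0% = DMSO and -100% = potassium clavulanate positive control; nearly all actives have a fitted effect of over 15% in size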)
Outline: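 Beta-lactamase reporter under a PMP22 intronic regulatory element in stable S16 rat Schwann cells; 24 h compound exposure. 460 nm blue signal normalized between DMSO (0%) and potassium clavulanate, with 535 nm FRET tracking viability; curves classed by r2 and response.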

Furin (Homo sapiens) = Furin (Homo sapiens) (UniProt P09958); assay: Furin counterscreen qHTS for Zika virus inhibitors (AID 1347149);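 also: purified recombinant full-length human furin enzyme at 5 nM; fluorescence gain from furin cutting a BOC-RVRR-AMC peptide substrate over 15 min; top concentration of the series differs between compounds; plate controls were no-inhibitor control for no effect and no-enzyme control for full effect; nearly all actives have a fitted effect of over 70% in size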
Furin (Homo sapiens), sequence (P09958 whole entry, looked up): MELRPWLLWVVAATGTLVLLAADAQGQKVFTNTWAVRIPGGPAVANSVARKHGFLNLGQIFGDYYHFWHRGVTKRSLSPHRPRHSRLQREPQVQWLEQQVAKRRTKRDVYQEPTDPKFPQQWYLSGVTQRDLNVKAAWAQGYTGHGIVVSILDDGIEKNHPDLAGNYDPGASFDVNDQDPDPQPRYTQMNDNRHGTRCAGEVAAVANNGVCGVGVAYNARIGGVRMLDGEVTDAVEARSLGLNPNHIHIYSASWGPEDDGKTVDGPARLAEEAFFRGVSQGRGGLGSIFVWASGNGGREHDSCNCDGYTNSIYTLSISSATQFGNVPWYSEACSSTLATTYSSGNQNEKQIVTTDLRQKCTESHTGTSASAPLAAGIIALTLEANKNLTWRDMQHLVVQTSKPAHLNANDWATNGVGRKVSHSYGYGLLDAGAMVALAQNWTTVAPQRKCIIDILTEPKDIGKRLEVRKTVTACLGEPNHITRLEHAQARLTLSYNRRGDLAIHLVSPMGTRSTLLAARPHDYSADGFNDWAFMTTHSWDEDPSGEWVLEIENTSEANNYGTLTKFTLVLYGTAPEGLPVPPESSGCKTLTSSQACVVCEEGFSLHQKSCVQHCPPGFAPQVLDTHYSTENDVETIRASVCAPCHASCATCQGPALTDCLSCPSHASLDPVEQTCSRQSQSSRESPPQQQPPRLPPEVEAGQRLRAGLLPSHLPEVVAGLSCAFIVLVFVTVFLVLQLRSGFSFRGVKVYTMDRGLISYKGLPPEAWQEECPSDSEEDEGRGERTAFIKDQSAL
Outline: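 Counterscreen measures cleavage of 2 microM BOC-RVRR-AMC, below its ~15 microM Km, by 5 nM full-length human furin at pH 7.0 after a 15-min compound preincubation. Inhibition derives from the 15-min fluorescence increase at 37C.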

[5] = Vero cells viability qHTS for Zika virus inhibitors (AID 1347167); also: % is scaled to controls: 0 for no effect and ±100 for the full control effect
Outline: (§1)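 qHTS titration; 24-48 h compound exposure, 37 degrees C/5% CO2; DMEM, 4% FBS; CellTiter Glo ATP luminescence.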

[6] = HepG2 cells viability qHTS for Zika virus inhibitors (AID 1347168); also: % is scaled to controls: 0 for no effect and ±100 for the full control effect
Outline: as §1

[7] = Tertiary RLuc qRT-PCR qHTS assay for Zika virus inhibitors (AID 1347169); also: potency is read from the fitted curve at half-maximal effect; nearly all actives have a fitted effect of over 55% in size
Outline: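 Luminescence read-out: live-cell Renilla luciferase substrate applied to infected Vero cells, signal measured after 1-1.5 hrs. Cells had received compound before ZIKV-RLuc (Cambodian strain, MOI 1-2) infection and were incubated 48-72 hrs at 37 degrees C.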

[8] = Primary qHTS for inhibitors of SARS-S pseudo-typed particle cell entry (AID 1479145; calls by dose curve; also: % is scaled to controls: 0 for no effect and ±100 for the full control effect; nearly all actives have a fitted effect of over 45% in size)
[9] = Primary qHTS for inhibitors of MERS-S pseudo-typed particle cell entry (AID 1479149; calls by dose curve; also: % is scaled to controls: 0 for no effect and ±100 for the full control effect; nearly all actives have a fitted effect of over 60% in size)
[10] = Primary qHTS to identify inhibitors of SARS-CoV-2 cell entry (AID 1645846; calls by dose curve; also: nearly all actives have a fitted effect of over 45% in size); conditions: activity change, negative = inhibition: at 57.1 µM (top of the series) unless noted
Outline: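 HEK293-ACE2 (Expi293F, stable hACE2), 1500 cells/well, o/n 37C; cpd 23 nL pin, 1 h; MLV-PP w/ SARS-CoV-2-S (Wuhan-Hu-1, Δ19 C-term); 48 h 37C; Bright-Glo luminescence; normalized vs S-PP and bald PP.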

[11] = target: Glutathione peroxidase 1 (Homo sapiens) (UniProt P07203); assay: Primary qHTS Assay for Inhibitors of Recombinant Selenoprotein Glutathione Peroxidase 1 (GPX1) (AID 1845191); also: nearly all actives have a fitted effect of over 65% in size
Glutathione peroxidase 1 (Homo sapiens), sequence (P07203 whole entry, looked up): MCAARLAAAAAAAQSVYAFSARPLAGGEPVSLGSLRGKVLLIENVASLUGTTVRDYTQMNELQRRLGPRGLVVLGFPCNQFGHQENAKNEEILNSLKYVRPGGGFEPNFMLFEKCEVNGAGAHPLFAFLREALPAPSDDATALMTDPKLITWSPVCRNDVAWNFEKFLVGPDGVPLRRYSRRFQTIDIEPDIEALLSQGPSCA
Outline: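 GR-coupled readout: NADPH consumption tracked by fluorescence, ex 340/em 450 nm, at t=0 and after 15 min at RT. Final mix 10 nM GPX1, 1 mM GSH, 0.5 mM CHP, 0.5 mM NADPH, 100 nM GR, 0.01% BSA, following 30 min enzyme–compound preincubation.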

[12] = target: Phospholipid hydroperoxide glutathione peroxidase GPX4 (Homo sapiens) (UniProt P36969); assay: Primary qHTS Assay for Inhibitors of Recombinant Selenoprotein Glutathione Peroxidase 4 (GPX4) (AID 1845192); also: nearly all actives have a fitted effect of over 65% in size
Phospholipid hydroperoxide glutathione peroxidase GPX4 (Homo sapiens), sequence (P36969 whole entry, looked up): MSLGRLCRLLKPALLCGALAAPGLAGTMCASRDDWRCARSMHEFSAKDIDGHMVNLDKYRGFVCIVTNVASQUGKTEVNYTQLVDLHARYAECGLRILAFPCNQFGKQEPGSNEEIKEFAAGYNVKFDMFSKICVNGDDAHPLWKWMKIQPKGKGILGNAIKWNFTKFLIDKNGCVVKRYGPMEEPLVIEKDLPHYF
Outline: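 Steps: GPX4 plus compound, 30 min RT; add GR/GSH/NADPH master mix; start with cumene hydroperoxide; read 340/450 nm fluorescence at 0 and 15 min. Finals were 200 nM GPX4, 1 mM GSH, 0.5 mM CHP, 0.5 mM NADPH, 100 nM GR.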

[13] = qHTS profiling for inhibitors of Plasmodium falciparum proliferation (AID 504749);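 also: 0% = DMSO vehicle and full inhibition = artemisinin control; nearly all actives have a fitted effect of over 60% in size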; conditions: P. falciparum in erythrocytes, SYBR Green DNA, 72 h, at 28.7 µM (top of the series)
Outline: (§2)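 SYBR Green fluorescence (ex 485 nm, em 535 nm) reports parasite DNA after 72 h compound exposure of infected red cells at 0.3% parasitemia, 2.5% hematocrit; signal normalized to 0.29 uM artemisinin and vehicle wells.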

3D7 = assay: as above; conditions: P. falciparum in erythrocytes, SYBR Green DNA, 72 h; series mostly up to 28.7 µM
Outline: as §2

AA1029 = assay: as above; conditions: P. falciparum in erythrocytes, SYBR Green DNA, 72 h; series mostly up to 28.7 µM
Outline: as §2

AS120 = assay: as above; conditions: P. falciparum in erythrocytes, SYBR Green DNA, 72 h; series mostly up to 28.7 µM
Outline: as §2

ATS189 = assay: as above; conditions: P. falciparum in erythrocytes, SYBR Green DNA, 72 h; series mostly up to 28.7 µM
Outline: as §2

ATS95 = assay: as above; conditions: P. falciparum in erythrocytes, SYBR Green DNA, 72 h; series mostly up to 28.7 µM
Outline: as §2

C2A = assay: as above; conditions: P. falciparum in erythrocytes, SYBR Green DNA, 72 h; series mostly up to 28.7 µM
Outline: as §2

CP185 = assay: as above; conditions: P. falciparum in erythrocytes, SYBR Green DNA, 72 h; series mostly up to 28.7 µM
Outline: as §2

CP191 = assay: as above; conditions: P. falciparum in erythrocytes, SYBR Green DNA, 72 h; series mostly up to 28.7 µM
Outline: as §2

CP192 = assay: as above; conditions: P. falciparum in erythrocytes, SYBR Green DNA, 72 h; series mostly up to 28.7 µM
Outline: as §2

CP194 = assay: as above; conditions: P. falciparum in erythrocytes, SYBR Green DNA, 72 h; series mostly up to 28.7 µM
Outline: as §2

CP201 = assay: as above; conditions: P. falciparum in erythrocytes, SYBR Green DNA, 72 h; series mostly up to 28.7 µM
Outline: as §2

CP203 = assay: as above; conditions: P. falciparum in erythrocytes, SYBR Green DNA, 72 h; series mostly up to 28.7 µM
Outline: as §2

CP211 = assay: as above; conditions: P. falciparum in erythrocytes, SYBR Green DNA, 72 h; series mostly up to 28.7 µM
Outline: as §2

CP215 = assay: as above; conditions: P. falciparum in erythrocytes, SYBR Green DNA, 72 h; series mostly up to 28.7 µM
Outline: as §2

CP217 = assay: as above; conditions: P. falciparum in erythrocytes, SYBR Green DNA, 72 h; series mostly up to 28.7 µM
Outline: as §2

CP237 = assay: as above; conditions: P. falciparum in erythrocytes, SYBR Green DNA, 72 h; series mostly up to 28.7 µM
Outline: as §2

CP238 = assay: as above; conditions: P. falciparum in erythrocytes, SYBR Green DNA, 72 h; series mostly up to 28.7 µM
Outline: as §2

CP247 = assay: as above; conditions: P. falciparum in erythrocytes, SYBR Green DNA, 72 h; series mostly up to 28.7 µM
Outline: as §2

CO[C@H]1[C@@H](O)CC(OC2[C@@H](O)CC(OC3[C@@H](O)C[C@H](OC4CC[C@@]5(C)C(CCC6C5CC(O)[C@]5(C)[C@H](C7=CC(=O)OC7)CCC65O)C4)O[C@@H]3C)O[C@@H]2C)O[C@@H]1C (stereo partly drawn)
active: Potency [7] 240 nM
inactive: Potency [1] | Potency [2] | Potency [3] | Potency [4] | Potency (Furin (Homo sapiens)) | Potency [5] | Potency [6] | Potency [8] | Potency [9] | Potency [11] | Potency [12] | activity, negative = inhibition ([13]; parasite line A) -4.67% | activity, negative = inhibition ([13]; parasite line B) 10.4% | Potency (3D7) | Potency (AA1029) | Potency (AS120) | Potency (ATS189) | Potency (ATS95) | Potency (C2A) | Potency (CP185) | Potency (CP191) | Potency (CP192) | Potency (CP194) | Potency (CP201) | Potency (CP203) | Potency (CP211) | Potency (CP215) | Potency (CP217) | Potency (CP237) | Potency (CP238) | Potency (CP247)
-97.7% [at 114 µM]: activity change, negative = inhibition [10]
